# Reference: a collection of fitness landscapes (doi:10.1016/j.celrep.2020.107928)
# The full ranking holds about 81,000 sequences; the median of “one-hybrid fitness for binding NBS DNA” is about -0.1, and the highest 2% start at about 0.36. What follows is part of a selection rich in the highest values, with near analogues and random picks from the rest.
# B1: Caulobacter ParB omega fusion; a variant is named by its letters at X, in order, B8GW30 (parent)
# chain: MESVVVGEPGMSEGRRGLGRGLSALLGEVDAAPAQAPGEQLGGSREAPIEILQRNPDQPRRTFREEDLEDLSNSIREKGVLQPILVRPSPDTAGEYQIVAGERAWRAAQRAGLKTVPIMVRELDDLAVLEIGIIENVQRADLNVLEEALSYKVLMEKFERTQENIAQTIGKSXSHVANXMRLLXLPDEVQSYLVSGELTAXHARAIAAAADPVALAKQIIEGGLSVRETEALARKAPNLSAGKSKGGRPPRVKDTDTQALESDLSSVLGLDVSIDHRGSTGTLTITYATLEQLDDLCNRLTRGI
# Variants of: B1
# Assay: one-hybrid fitness for binding NBS DNA (the Noc-binding site; scaled: cognate 1, non-cognate 0); higher = stronger binding
# Details: with NBS DNA site
# Method in brief: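 Pre- and post-selection plasmids were Illumina-sequenced, three replicate libraries were pooled, and any variant with under 10 reads was removed. The libraries were Caulobacter ParB with four specificity codons randomised, selected in E. coli USO through a HIS3 reporter whose site is 19 bp from the promoter. Cells grew 48 hours at 37°C on M9 without histidine, with 0.1 mM IPTG and 5 mM 3-AT. Fitness is the log change in variant-to-wild-type read ratio, rescaled against cognate and non-cognate.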
row,Variant,one-hybrid fitness for binding NBS DNA
1,FLTY,≤ 0.2
2,KTPC,≤ 0.2
3,PLQH,≤ 0.2
4,TATP,≤ 0.2
5,MRTF,≤ 0.2
6,QQQM,≤ 0.2
7,QQHC,≤ 0.2
8,QQGT,0.475
9,QQYT,0.473
10,QQQY,0.247
11,QQHM,≤ 0.2
12,QQGM,0.202
13,DQYT,≤ 0.2
14,QQHT,0.535
15,QQGD,≤ 0.2
16,QQQT,0.449
17,SAFG,≤ 0.2
18,IKRQ,≤ 0.2
19,STKR,0.254
20,FDSL,≤ 0.2
21,VKGK,≤ 0.2
22,DTSI,≤ 0.2
23,QQSP,≤ 0.2
24,QQST,0.516
25,QQSD,≤ 0.2
26,QQCS,0.356

row,Variant,one-hybrid fitness for binding NBS DNA
1,QQCT,0.528
2,QQCN,≤ 0.2
3,QYFY,≤ 0.2
4,QYKN,0.366
5,QYRY,0.486
6,QYGY,≤ 0.2
7,QYKE,0.213
8,QYKY,0.479
9,QYDY,≤ 0.2
10,QYVY,≤ 0.2
11,QYLT,0.383
12,QYKL,0.246
13,QYLN,≤ 0.2
14,QYLD,≤ 0.2
15,VANF,≤ 0.2
16,NCLY,≤ 0.2
17,QFRV,≤ 0.2
18,SHNY,≤ 0.2
19,QQPF,≤ 0.2
20,TSAQ,≤ 0.2
21,HDDG,≤ 0.2
22,CDFR,≤ 0.2
23,SYFG,≤ 0.2
24,LSYG,≤ 0.2
25,QYLM,≤ 0.2
26,QYKH,0.569

row,Variant,one-hybrid fitness for binding NBS DNA
1,QYWY,≤ 0.2
2,QYCG,≤ 0.2
3,QYKG,0.294
4,QYPM,≤ 0.2
5,QYCT,0.419
6,QYKM,0.369
7,QYWN,≤ 0.2
8,QYWT,0.378
9,QYCY,≤ 0.2
10,QYKF,0.229
11,LVLD,≤ 0.2
12,GKTG,≤ 0.2
13,TVSI,≤ 0.2
14,MEAE,≤ 0.2
15,YPFW,≤ 0.2
16,SPYH,≤ 0.2
17,HDPT,≤ 0.2
18,NGHF,≤ 0.2
19,GEAN,≤ 0.2
20,SSSE,≤ 0.2
21,QYSH,≤ 0.2
22,QYST,0.413
23,QYYK,≤ 0.2
24,QYVT,0.363
25,QYSS,0.357
26,QYKK,0.398

row,Variant,one-hybrid fitness for binding NBS DNA
1,QYRK,0.36
2,QYHT,0.417
3,QYHC,≤ 0.2
4,QYKT,0.722
5,QYHQ,≤ 0.2
6,QYPT,0.255
7,VTAR,≤ 0.2
8,SYLG,≤ 0.2
9,HAQP,≤ 0.2
10,GPML,≤ 0.2
11,SDVP,≤ 0.2
12,IIPF,≤ 0.2
13,PDHK,≤ 0.2
14,MVPA,≤ 0.2
15,MAQR,≤ 0.2
16,QYYM,≤ 0.2
17,QYKS,0.643
18,QYFT,0.335
19,QYAS,0.327
20,QYKP,0.232
21,QYAT,0.427
22,QYRT,0.733
23,QYRM,0.394
24,QYYT,0.352
25,QYKD,0.212
26,QYDM,≤ 0.2

row,Variant,one-hybrid fitness for binding NBS DNA
1,QYIT,0.355
2,SPCH,≤ 0.2
3,YMAS,≤ 0.2
4,ELYR,≤ 0.2
5,YQKG,≤ 0.2
6,QERT,≤ 0.2
7,TNGI,≤ 0.2
8,RKFN,≤ 0.2
9,RKAP,≤ 0.2
10,RKAD,≤ 0.2
11,RKFP,≤ 0.2
12,RKAS,0.597
13,RKFS,0.435
14,EDSG,≤ 0.2
15,VTLK,≤ 0.2
16,ISMT,≤ 0.2
17,SRDR,≤ 0.2
18,QCRN,0.482
19,QCYN,≤ 0.2
20,QSRN,0.374
21,QSDN,≤ 0.2
22,QPRN,≤ 0.2
23,QSYN,≤ 0.2
24,KTCN,≤ 0.2
25,LIAD,≤ 0.2
26,LNLA,≤ 0.2

row,Variant,one-hybrid fitness for binding NBS DNA
1,QQVI,≤ 0.2
2,QQFI,≤ 0.2
3,QQRI,0.383
4,QQYI,≤ 0.2
5,QQDI,≤ 0.2
6,QQKI,0.399
7,ESLH,≤ 0.2
8,QAIS,≤ 0.2
9,QAYS,0.305
10,QARN,0.349
11,QARH,0.529
12,QAYH,≤ 0.2
13,QARS,0.644
14,TNFS,≤ 0.2
15,TAIV,≤ 0.2
16,LTFR,≤ 0.2
17,SLFT,≤ 0.2
18,ITST,≤ 0.2
19,SLTL,≤ 0.2
20,QPDS,≤ 0.2
21,QRNF,0.327
22,QRNS,0.716
23,QRDS,0.468
24,QRNE,0.276
